# Source: PubChem (The Scripps Research Institute Molecular Screening Center)
# The list is not random: actives were taken first. Their share in the collection is about 4.8%.
# hcDAF12 agonist = activators of H. contortus DAF-12 nuclear receptor; activation, % at 6.8 µM; HEK293 hcDAF-12 lit1-tk-luc reporter, luminescence; 0% DMSO, 100% Δ7-dafachronic acid; actives 1.4% (n = 370,000);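 active means activation above the mean of all tested compounds plus 3 SD, cut at about 5.5% in these data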;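 further: 100% = response to 3 µM Δ7-dafachronic acid high control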
# SMARCA2 act = SMARCA2 function activation, primary screen; actives 1% (n = 370,000); activation, % at 9.1 µM; MG213 cells, MMTV-luciferase reporter, dexamethasone, overnight; in the data active means activation above about 7.8%;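 further: 0% = vehicle wells and 100% = reference activator wells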
# ssDAF-12 act = activators of S. stercoralis DAF-12 nuclear receptor; HEK293 ssDAF-12/GRIP1 lit1-tk-luc reporter, luminescence; % of 3 µM dafachronic acid response; activation, % at 6.8 µM; actives 1% (n = 370,000); AID 652126;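 active means activation above the mean over all tested compounds plus 3 SD, cut at about 0.9% in these data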;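 further: 0% = DMSO-only wells and 100% = 3 µM delta7-dafachronic acid wells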
# DAX1 inh-1 = DAX1 (NR0B1) inhibition, primary screen; inhibition, % at 6.8 µM; actives 1.1% (n = 370,000); HEK293T StAR-luciferase reporter, SF-1/DAX-1 repression relief;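 active means inhibition above the mean over all tested compounds plus 3 SD, cut at about 3.6% in these data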;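 further: 0% = DAX-1 cells with DMSO and 100% = cells lacking DAX-1 with DMSO; higher inhibition means more luminescence from relief of DAX-1 repression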
# hgDAF12 agonist = agonists of H. glycines DAF-12 nuclear receptor. HEK293 GAL4-hgDAF12 UAS-luciferase reporter, agonist luminescence; normalized to butyrate control. activation, % at 6.8 µM. actives 1.8% (n = 370,000). AID 687014;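 active means activation above a cutoff set at the mean of all screened compounds plus 3 SD, cut at about 10% in these data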;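 further: 0% = DMSO wells and 100% = sodium butyrate wells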
# DAX1 inh-2 = inhibitors of human orphan nuclear receptor DAX1 (NR0B1); P51843; HEK293 Gal4-DAX1 luciferase reporter, luminescence; inhibition, % at 6.75 µM; actives 0.99% (n = 340,000); AID 504766;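 active means inhibition above the mean over all tested compounds plus 3 SD, cut at about 4.2% in these data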;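 further: 0% = DAX1-transfected cells with DMSO and 100% = empty-vector control cells with DMSO; inhibition shows as a rise in luminescence from relieved DAX1 repression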
# Target sequence (P51843 207-470 limits assumed): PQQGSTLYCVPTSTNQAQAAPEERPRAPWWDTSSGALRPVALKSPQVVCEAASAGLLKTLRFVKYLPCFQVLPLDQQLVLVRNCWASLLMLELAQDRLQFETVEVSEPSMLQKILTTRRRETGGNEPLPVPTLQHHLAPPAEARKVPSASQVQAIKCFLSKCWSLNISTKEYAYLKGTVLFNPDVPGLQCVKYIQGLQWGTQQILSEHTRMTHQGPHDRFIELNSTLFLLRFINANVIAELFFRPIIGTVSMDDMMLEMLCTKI
# The depositor's hits bear a star; nt = no result shown.
SMILES,hcDAF12 agonist,SMARCA2 act,ssDAF-12 act,DAX1 inh-1,hgDAF12 agonist,DAX1 inh-2
C=CCSc1nc(C)c(CC(=O)OCCCC)c(=O)[nH]1,-1,-1,-1,1,0,0
Cc1ccc2nc(-c3ccc(SCC(=O)Nc4nnc(C)s4)nc3)[nH]c2c1,5.7*,1,0,4.3*,8,3
COc1c2c(c(OC)c3c1c(=O)c1ccccc1n3C)OCO2,3,7.9*,0,0,0,-1
S=C(Nc1ccc2[nH]ccc2c1)NC1CCCCC1,2,7,0,1,9,4.7*
CCOC(=O)C1[C@H]2C(=O)N(C(C)c3ccc(OC)cc3)C[C@]23C=C[C@H]1O3 (stereo partly drawn),0,-2,-1,0,-1,0
CC(=O)Nc1ccc(-c2cn3ccsc3n2)cc1,2,4,0,1,12*,0
COc1ccc([C@H]2C[C@@H](O)[C@H](n3cc(C4CC4)nn3)CN2Cc2cccs2)cc1,-3,-5,-1,0,-1,0
COc1cccc(C(C(=O)NC2CCCC2)N(CC2CCCO2)C(=O)Cc2cccs2)c1 (stereo not drawn),-1,1,0,-1,2,-1
CC(=O)Oc1ccc(/C=C2/Oc3ccccc3C2=O)cc1,1,1,-1,0,1,5.3*
O=C(Cc1csc(Nc2nc(=S)[nH]c3ccccc23)n1)NCc1ccccc1Cl,5.9*,2,1.2*,-1,7,0
CC(=O)Nc1cc2c3ccccc3n(C)c2cc1[N+](=O)[O-],-2,0,-1,-1,1,0
COCCNC(=O)C1CCCN(C(=O)/C=C/c2ccccc2)CC1 (stereo not drawn),-1,-2,-1,0,-2,nt
Cc1cc(C(=O)N/N=C/c2ccc3c(c2)OCO3)c(C)o1,1,2,-1,0,11*,3
N/C(=N\OC(=O)Cc1cccc2ccccc12)c1ccccn1,5.8*,4,0,1,6,2
CC(NC(=O)NC(=O)c1ccc(Cl)cc1)c1ccccc1 (stereo not drawn),-2,-2,-1,-5,0,-1
O=C(COC(=O)c1n[nH]c2ccccc12)Nc1ccccc1,2,1,0,2,10,10*
N#C/C(=C\c1ccc(OCCN2CCOCC2)cc1)C(=O)Nc1ccccc1,-1,4,-1,-1,-1,1
C(=N\N=C\c1cccnc1)/c1cccnc1,nt,nt,nt,nt,nt,0
CCOC(=O)c1c(Nc2ccc(OC)cc2)n[nH]c1C,1,7,0,4.3*,8,nt
CN(C)c1ccc(Nc2nc(N)c3ccccc3n2)cc1,4,6,1,2,10*,-5
O=C1NC(c2ccccc2Cl)Nc2ccccc21 (stereo not drawn),-1,-6,-1,1,1,0
O=C(NCCCn1ccnc1)c1cc(-c2cccc(O)c2)on1,1,0,0,1,10,4.7*
CCCCn1c(N)c(N(CC(C)C)C(=O)CSC(C)C(=O)Nc2cc(C)on2)c(=O)[nH]c1=O (stereo not drawn),-1,-1,-1,0,-3,1
CC(C)(C)c1ccc(C(=O)NCC(=O)O)cc1,-1,1,-1,1,0,4.8*
Cc1cc(F)ccc1C(O)c1ncc(-c2ccccc2C(F)(F)F)[nH]1 (stereo not drawn),-1,-3,-1,-1,-2,nt
SMILES,hcDAF12 agonist,SMARCA2 act,ssDAF-12 act,DAX1 inh-1,hgDAF12 agonist,DAX1 inh-2
CC(=O)C1=C(O)C(=O)OC1c1ccc(Cl)cc1 (stereo not drawn),-1,4,0,0,1,4.4*
COc1cc(NC(=O)/C=C/c2ccccc2[N+](=O)[O-])cc(OC)c1,1,3,-1,1,1,0
Nc1nccc(N2CCCCC2)n1,-2,-4,-1,-1,-2,0
Cc1cccc(C=NNc2cc(C)c3cccc(C)c3n2)n1,4,6,1,1,12*,nt
CC(C)CC(OC(=O)c1ccc(Cl)nc1)C(=O)NC1CCCC1 (stereo not drawn),1,-5,1.1*,0,-1,0
COC(=O)C1CSC(C(=O)OC)N1C(=O)CN1CCN(c2ccc(OC)cc2)CC1 (stereo not drawn),-2,-2,-1,0,0,-1
COc1ccc(C2c3ccc4ccccc4c3Oc3ncn(CCO)c(=N)c32)cc1OC (stereo not drawn),nt,nt,nt,nt,nt,2
COc1ccc(Cl)cc1NC(=O)CN(C)C(=O)c1cc2ccccc2cc1O,3,2,0,1,-3,-1
O=c1c2ccccc2nc2n1CCC2,0,-4,-2,0,2,2
CCC1=C(NCc2ccccc2)COC1=O,1,-2,-2,1,-2,4.3*
CC(=O)Nc1nc(-c2ccc3c(c2)CCO3)cs1,2,2,-1,0,11*,0
CC1(Oc2ccc(CC#N)cc2)CCN(Cc2ccc(-n3ccnc3)cc2)C1 (stereo not drawn),0,0,-1,-2,-1,nt
C/C(=N\OC(=O)c1ccc(F)cc1)c1nccs1,2,4,1.1*,0,2,1
O=[N+]([O-])c1ccc(/C=N/N2CCCCC2)cc1,4,3,0,1,6,4.4*
Cn1c(=O)c(-c2ccccc2N)nc2ccccc21,6.3*,3,0,0,2,0
COC/C=C/C1=CC2=CC(=O)C(C)(OC(=O)c3cnc4ccccc4n3)C(=O)C2=CN1CCCCO (stereo not drawn),0,-1,-1,0,-1,4.2*
CC(Cc1ccco1)NC(=O)c1cccc(S(=O)(=O)N(C)C)c1 (stereo not drawn),4,3,0,1,12*,1
COc1ccc(C(N)=O)c(OCC(=O)Nc2cc(C)on2)c1,0,-2,-2,0,0,0
COc1ccc(CC(=O)NCc2nnc(SCC(=O)Nc3cccc(F)c3)n2C)cc1,1,0,-2,0,-2,-1
CCOC(=O)CNC(=O)c1c2c(nc3ccccc13)CCCC2,1,0,1.0*,1,-2,0
COC(=O)Cc1cc(OC)c(OC)cc1S(=O)(=O)N(C)C,-2,4,-1,0,3,0
CCOC(=O)/C=C/C(=O)Nc1ccccc1-c1ccccc1NC(=O)/C=C/C(=O)OCC,-2,7,-1,-1,-2,2
COc1cccc(CC2(CO)CCCN(C(=O)c3cc[n+]([O-])cc3)C2)c1 (stereo not drawn),-1,-2,-1,0,-2,5.1*
CC(C)c1ccc(NC(=O)C2CC3CCC2C3)cc1 (stereo not drawn),0,6,-1,1,9,6.0*
